Pf growth 96h: P. falciparum growth inhibition at 96 hours; P. falciparum luciferase reporter growth, 96 h; Potency, µM (highest dose often 28.7 µM), usual class: inhibitors; 320,000 compounds, 6.9% hits; active means well fitted inhibition curve with a large enough effect; inconclusive means small, poorly fitted or top-dose-only effect, or another doubt; inactive means no such curve, though single readings can be large or run the other way
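P. falciparum expressing integrated firefly luciferase, in erythrocytes at 2% hematocrit, 0.05% parasitemia, incubated with compounds 96 h at 37 C, 5% CO2. Growth inhibition read as loss of luminescence; two-generation exposure targets delayed-death apicoplast inhibitors.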
Shiga toxin inh: inhibitors of Shiga toxin in Vero cells; Vero cells, Shiga toxin protein synthesis inhibition reporter; inhibition, % at 38.7 µM; 290,000 compounds, 9.2% hits; in the data active means inhibition mostly above about 28%, no sharp cut-off; inactive means mostly below about 43%
Pf growth 48h: P. falciparum growth inhibition at 48 hours (one generation). P. falciparum luciferase growth in erythrocytes, 48 h. 310,000 compounds, 5.9% hits. AID 504832. Potency, µM (top dose mostly 28.7 µM), actives largely listed as inhibitors; active means well fitted inhibition curve with a large enough effect; inconclusive means small, poorly fitted or top-dose-only effect, or another doubt; inactive means no such curve, though single readings can be large or run the other way
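Luciferase-expressing parasites in RBCs, 2% Hct / 0.1% parasitemia final; RPMI 1640 + 0.5% Albumax; 37 C, 5% CO2, one generation; luminescence read-out, lower signal = inhibition.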
SARS PLpro yeast: inhibitors of SARS-CoV papain-like protease in yeast; S. cerevisiae expressing SARS-CoV PLpro, growth rescue; Potency, µM (doses to about 32.9 µM), usual class: activators; 330,000 compounds, 0.19% hits; AID 485353; further: nearly all actives have a fitted effect of over 55% in size
NS1 function inh: influenza NS1 inhibition | Potency, µM (top dose mostly 46.1 µM) | AID 2326 | 270,000 compounds, 0.4% hits; further: actives are rising curves; nearly all actives have a fitted effect of over 50% in size
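Read-out: OD600 growth recovery of NS1-expressing budding yeast. Cells grown overnight at 30C in -URA glucose medium, washed, resuspended and diluted 1:100 in 2% galactose assay medium, pH 6.0. Same strain lacking NS1 served as positive control.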
Cycloheximide cs: counter-screen hit for Shiga toxin inhibitors, cycloheximide; 300,000 compounds, 12% hits; max response, %; cell reporter, cycloheximide protein synthesis inhibition counterscreen; in the data active means max response mostly above about 13%, no sharp cut-off; inactive means mostly below about 14%; further: read at 38.3 µM for the half of the compounds with a filed dose
Each line names hits and unclear results; the compound was inactive in the other large screens. An excerpt weighted towards active compounds, which were near 21% of everything screened. Unless noted, the call rests on the fitted dose curve.

O=C(/C=C/c1cccc([N+](=O)[O-])c1)Nc1cccc(NC(=O)c2cccs2)c1	Pf growth 96h 4.1µM, NS1 function inh inconclusive
O=C(c1ccccc1)c1ccc2c(c1)OCCCO2	Shiga toxin inh 93.5, Cycloheximide cs 54.5
Cc1ccc(OCC(O)Cn2c(=N)n(CCN3CCOCC3)c3ccccc32)cc1 (stereo not drawn)	Pf growth 48h inconclusive
COc1cccc(NC(=O)Nc2ccc(Br)cn2)c1	Shiga toxin inh 78.2, Cycloheximide cs 25.8
CC(=O)N1N=C(c2cccc(Br)c2)OC12CCCC2	none (no result: NS1 function inh)
Cc1ccc(OCC(=O)Nc2ccc(F)cc2)cc1	Shiga toxin inh 40, Cycloheximide cs 47 (no result: Pf growth 96h)
CCc1nc(Nc2ccc3c(c2)OCO3)c2oc3ccccc3c2n1	Pf growth 96h inconclusive, Shiga toxin inh 62.3, Pf growth 48h inconclusive, Cycloheximide cs 12.5
CN(C)/C=C(\C(=O)c1ccccc1)c1nnnn1-c1ccccc1	none
COc1cccc(C(=O)Nn2cnnc2)c1	Pf growth 96h inconclusive, Cycloheximide cs 11.1
CN(C)CCCNC(=O)/C(=C\c1ccc(-c2ccc(Br)cc2)o1)NC(=O)c1ccccc1	Pf growth 96h inconclusive, Pf growth 48h 10µM
COc1cccc(NC(=O)N2C3CCCC2CC(NC(=O)C2CC2)C3)c1 (stereo not drawn)	Pf growth 96h 1.47µM
CCc1n[nH]c2c1/C(=N\O)CC(c1ccccc1)C2 (stereo not drawn)	Pf growth 48h inconclusive (no result: Pf growth 96h)
Fc1cccc(Cl)c1CSc1ccc(-c2cccnc2)nn1	Pf growth 96h inconclusive, Shiga toxin inh 143, Cycloheximide cs 36 (no result: NS1 function inh)
CCCCn1c(SCC(=O)Nc2cc(C)on2)nc2ccsc2c1=O	none
O=C(O)c1ccc(N/N=C/c2ccc3c(c2)OCO3)cc1	Pf growth 48h inconclusive
OC1(c2ccccc2F)CCN(Cc2nnc(-c3ccccc3)o2)CC1	Pf growth 48h inconclusive, Cycloheximide cs 20 (no result: Pf growth 96h)
Cc1cc(NC(=O)C23CC4CC(C2)CC(n2cnc([N+](=O)[O-])n2)(C4)C3)no1	none
COc1ccc(C(C(=O)NC(C)(C)C)N(C(=O)CCC(=O)Nc2cc(C)on2)c2cccc(F)c2)cc1 (stereo not drawn)	Pf growth 48h inconclusive
COc1ccc(CCn2c(SCC(=O)Nc3cc(C)on3)nc3ccsc3c2=O)cc1OC	Pf growth 48h 8.3µM, NS1 function inh inconclusive (no result: Pf growth 96h)
CCCC/C=C/[C@H](c1ccccc1)[C@H](CO)Cc1ccc([N+](=O)[O-])cc1	none (no result: Pf growth 96h, Pf growth 48h, SARS PLpro yeast, NS1 function inh)
Cc1[nH]c2ccccc2c1C(=O)C(=O)NCCOc1ccccc1	Pf growth 48h inconclusive (no result: NS1 function inh)
CCOC(=O)Cc1csc(NC(=O)c2cc3c(s2)CCCC3)n1	none (no result: Pf growth 48h)
O=C(O)CC(NC(=O)C12CC3CC(CC(C3)C1)C2)c1ccc(OC2CCCC2)cc1 (stereo not drawn)	none (no result: NS1 function inh)
C(=N\Nc1nc(-c2ccccc2)cs1)/c1cccnc1	Pf growth 96h inconclusive, Shiga toxin inh 61, Pf growth 48h inconclusive, Cycloheximide cs 46
CCN1C(=S)N[C@@H](c2cccs2)C(C(=O)OC)=C1C	Pf growth 48h inconclusive
COc1ccc(/C=C/C(=O)NC2CCCCC2C)cc1 (stereo not drawn)	Pf growth 96h inconclusive (no result: Shiga toxin inh)
O=C(CCC1N=C2c3ccccc3N=C(SCc3ccc(F)cc3)N2C1=O)NCc1ccco1 (stereo not drawn)	Pf growth 96h inconclusive, Pf growth 48h inconclusive, SARS PLpro yeast inconclusive, Cycloheximide cs 19
CCOC(=O)CSc1nc(NCc2ccco2)c2ccccc2n1	none
CC(=O)NC12CC3CC(C1)CC(C(=O)Nc1nc4ccc(F)cc4s1)(C3)C2	Shiga toxin inh 70.7, Cycloheximide cs 45.0
CC(C(O)c1ccc(O)cc1)N1CCC(Cc2ccccc2)CC1 (stereo not drawn)	Pf growth 96h inconclusive, Pf growth 48h 2.1µM
Cc1cc(OCC(=O)Nc2cccnc2)c2c(C)c(C)c(=O)oc2c1	none
COc1ccccc1N(C)S(=O)(=O)c1ccc(C(=O)NCc2ccc3c(c2)OCO3)cc1	Pf growth 96h inconclusive, Pf growth 48h 9.3µM (no result: NS1 function inh)
CCC(=O)Nc1cc2nn(-c3ccccc3)nc2cc1Cl	Shiga toxin inh 79.9, Cycloheximide cs 42.8
CCCC[n+]1c(C)sc2cc(OC)ccc21	none
CCCCCCCc1c(C)nc(N2CCOCC2)[nH]c1=O	Pf growth 48h 1.5µM (no result: Pf growth 96h)
